Measured values: the supplement of paper PMC11732987, “Enantioselective OTUD7B fragment discovery through chemoproteomics screening and high-throughput optimisation” (Communications Chemistry, 2025)

Tests used:
Test in all cases: log2 ratio of Biotin-Ahx-Ub-VS probe labelling (fragment/DMSO); higher = less target engagement (more negative = stronger competition), active = hit call of the paper (q ≤ 0.05, log2 ratio ≤ -1)
Conditions in all cases: compound concentration: 200 uM; treatment time: 3 h
USP34 = USP34 (UniProt Q70CQ2)
Chain of USP34 (Q70CQ2 whole entry, the tested form may be a part): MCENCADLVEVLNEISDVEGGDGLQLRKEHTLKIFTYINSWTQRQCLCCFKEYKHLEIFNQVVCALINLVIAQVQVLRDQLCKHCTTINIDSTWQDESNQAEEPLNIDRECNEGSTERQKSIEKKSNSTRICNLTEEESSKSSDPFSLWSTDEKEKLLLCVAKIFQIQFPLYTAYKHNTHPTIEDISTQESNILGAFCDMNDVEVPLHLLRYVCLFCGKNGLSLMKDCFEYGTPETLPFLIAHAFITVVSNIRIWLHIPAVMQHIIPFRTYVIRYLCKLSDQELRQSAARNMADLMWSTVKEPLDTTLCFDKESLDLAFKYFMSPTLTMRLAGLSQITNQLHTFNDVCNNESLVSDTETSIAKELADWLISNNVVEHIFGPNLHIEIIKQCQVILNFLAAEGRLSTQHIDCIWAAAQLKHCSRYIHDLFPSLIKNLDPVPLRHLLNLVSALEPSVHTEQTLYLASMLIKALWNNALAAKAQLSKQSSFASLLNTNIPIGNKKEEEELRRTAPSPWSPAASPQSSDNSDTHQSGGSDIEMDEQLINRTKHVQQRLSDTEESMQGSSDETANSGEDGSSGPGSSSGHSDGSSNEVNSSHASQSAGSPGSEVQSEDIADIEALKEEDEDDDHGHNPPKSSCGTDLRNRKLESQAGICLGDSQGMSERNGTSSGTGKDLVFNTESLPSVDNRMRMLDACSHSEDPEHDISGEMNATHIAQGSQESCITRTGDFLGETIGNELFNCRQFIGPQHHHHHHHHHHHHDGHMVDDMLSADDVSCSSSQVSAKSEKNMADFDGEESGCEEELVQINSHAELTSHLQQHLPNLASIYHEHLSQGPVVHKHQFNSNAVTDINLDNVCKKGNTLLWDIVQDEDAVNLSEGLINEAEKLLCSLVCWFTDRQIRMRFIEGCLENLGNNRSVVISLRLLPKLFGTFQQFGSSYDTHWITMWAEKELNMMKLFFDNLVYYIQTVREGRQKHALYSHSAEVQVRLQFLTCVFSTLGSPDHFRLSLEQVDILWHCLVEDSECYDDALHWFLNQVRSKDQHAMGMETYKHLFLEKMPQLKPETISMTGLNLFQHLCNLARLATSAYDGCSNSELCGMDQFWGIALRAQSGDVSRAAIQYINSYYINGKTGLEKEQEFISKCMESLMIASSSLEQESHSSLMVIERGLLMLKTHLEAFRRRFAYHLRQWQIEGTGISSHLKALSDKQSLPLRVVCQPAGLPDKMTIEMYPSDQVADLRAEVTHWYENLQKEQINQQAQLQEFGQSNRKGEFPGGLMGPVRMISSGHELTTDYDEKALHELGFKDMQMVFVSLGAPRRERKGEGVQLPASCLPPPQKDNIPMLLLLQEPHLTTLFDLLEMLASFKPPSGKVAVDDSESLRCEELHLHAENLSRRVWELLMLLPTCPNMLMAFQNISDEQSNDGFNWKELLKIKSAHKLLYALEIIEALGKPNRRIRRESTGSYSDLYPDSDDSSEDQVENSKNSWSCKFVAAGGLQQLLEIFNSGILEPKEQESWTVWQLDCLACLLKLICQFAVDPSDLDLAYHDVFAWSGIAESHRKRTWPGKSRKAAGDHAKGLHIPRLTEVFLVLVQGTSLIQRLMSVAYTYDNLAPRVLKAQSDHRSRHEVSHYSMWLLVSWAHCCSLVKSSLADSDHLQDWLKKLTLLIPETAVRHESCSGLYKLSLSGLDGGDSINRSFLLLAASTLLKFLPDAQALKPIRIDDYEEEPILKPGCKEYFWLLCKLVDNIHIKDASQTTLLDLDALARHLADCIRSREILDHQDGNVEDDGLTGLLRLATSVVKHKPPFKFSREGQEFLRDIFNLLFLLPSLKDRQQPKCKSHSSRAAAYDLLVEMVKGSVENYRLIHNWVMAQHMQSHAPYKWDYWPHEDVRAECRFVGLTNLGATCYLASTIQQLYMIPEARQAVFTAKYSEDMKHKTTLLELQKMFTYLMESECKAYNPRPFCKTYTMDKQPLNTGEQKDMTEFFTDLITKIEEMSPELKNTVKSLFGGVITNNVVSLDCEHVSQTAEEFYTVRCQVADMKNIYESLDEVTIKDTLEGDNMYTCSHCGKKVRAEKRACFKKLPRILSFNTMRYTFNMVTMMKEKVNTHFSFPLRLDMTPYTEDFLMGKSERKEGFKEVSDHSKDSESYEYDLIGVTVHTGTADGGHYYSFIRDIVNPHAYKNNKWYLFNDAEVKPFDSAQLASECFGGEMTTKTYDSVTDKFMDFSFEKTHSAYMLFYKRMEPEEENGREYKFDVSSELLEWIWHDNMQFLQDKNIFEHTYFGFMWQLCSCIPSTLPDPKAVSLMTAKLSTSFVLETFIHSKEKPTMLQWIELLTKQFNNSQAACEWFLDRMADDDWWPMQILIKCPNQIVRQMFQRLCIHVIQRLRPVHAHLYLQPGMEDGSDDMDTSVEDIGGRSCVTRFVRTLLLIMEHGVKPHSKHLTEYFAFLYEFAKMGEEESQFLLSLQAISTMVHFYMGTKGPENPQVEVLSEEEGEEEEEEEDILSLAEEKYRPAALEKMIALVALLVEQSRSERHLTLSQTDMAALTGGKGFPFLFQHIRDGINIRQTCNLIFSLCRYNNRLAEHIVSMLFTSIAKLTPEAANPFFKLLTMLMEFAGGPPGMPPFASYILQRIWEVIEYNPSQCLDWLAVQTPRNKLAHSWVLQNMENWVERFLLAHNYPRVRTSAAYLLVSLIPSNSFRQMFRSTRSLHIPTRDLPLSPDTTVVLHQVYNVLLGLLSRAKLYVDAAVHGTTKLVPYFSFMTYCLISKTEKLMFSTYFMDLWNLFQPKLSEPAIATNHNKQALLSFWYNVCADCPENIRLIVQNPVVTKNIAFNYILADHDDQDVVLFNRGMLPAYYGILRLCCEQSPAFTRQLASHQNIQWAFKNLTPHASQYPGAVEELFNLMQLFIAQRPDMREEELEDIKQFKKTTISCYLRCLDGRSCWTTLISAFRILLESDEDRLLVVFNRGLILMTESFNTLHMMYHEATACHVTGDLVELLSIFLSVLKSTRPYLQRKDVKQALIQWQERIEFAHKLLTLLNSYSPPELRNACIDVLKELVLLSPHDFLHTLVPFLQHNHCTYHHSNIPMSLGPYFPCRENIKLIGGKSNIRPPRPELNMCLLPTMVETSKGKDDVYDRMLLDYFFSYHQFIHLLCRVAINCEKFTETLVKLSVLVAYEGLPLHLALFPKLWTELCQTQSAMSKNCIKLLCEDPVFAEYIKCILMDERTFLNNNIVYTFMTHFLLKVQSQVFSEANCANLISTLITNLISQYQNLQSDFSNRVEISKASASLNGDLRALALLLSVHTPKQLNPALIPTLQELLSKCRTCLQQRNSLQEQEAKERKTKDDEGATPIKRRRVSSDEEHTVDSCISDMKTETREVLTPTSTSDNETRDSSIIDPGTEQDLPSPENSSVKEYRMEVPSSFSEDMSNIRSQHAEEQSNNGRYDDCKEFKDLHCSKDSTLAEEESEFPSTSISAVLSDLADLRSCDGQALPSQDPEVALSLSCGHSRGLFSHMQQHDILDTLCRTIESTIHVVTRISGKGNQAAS
In short: (§1)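 Labelled DUBs were enriched with NeutrAvidin, digested with LysC and trypsin, and run by diaPASEF LC-MS/MS. The labelling used Biotin-Ahx-Ub-VS at 0.5 µM final for 1 h on HEK293T lysate (495 µg per sample) previously treated in triplicate with fragment at 200 µM or vehicle for 3 h. Values are average log2 fragment/vehicle ratios by unpaired t-test on global-median-normalised Spectronaut quantities of proteins with ≥2 unique peptides.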

USP36 = molecular target: T1, USP36 (UniProt Q9P275)
T1 sequence (whole entry): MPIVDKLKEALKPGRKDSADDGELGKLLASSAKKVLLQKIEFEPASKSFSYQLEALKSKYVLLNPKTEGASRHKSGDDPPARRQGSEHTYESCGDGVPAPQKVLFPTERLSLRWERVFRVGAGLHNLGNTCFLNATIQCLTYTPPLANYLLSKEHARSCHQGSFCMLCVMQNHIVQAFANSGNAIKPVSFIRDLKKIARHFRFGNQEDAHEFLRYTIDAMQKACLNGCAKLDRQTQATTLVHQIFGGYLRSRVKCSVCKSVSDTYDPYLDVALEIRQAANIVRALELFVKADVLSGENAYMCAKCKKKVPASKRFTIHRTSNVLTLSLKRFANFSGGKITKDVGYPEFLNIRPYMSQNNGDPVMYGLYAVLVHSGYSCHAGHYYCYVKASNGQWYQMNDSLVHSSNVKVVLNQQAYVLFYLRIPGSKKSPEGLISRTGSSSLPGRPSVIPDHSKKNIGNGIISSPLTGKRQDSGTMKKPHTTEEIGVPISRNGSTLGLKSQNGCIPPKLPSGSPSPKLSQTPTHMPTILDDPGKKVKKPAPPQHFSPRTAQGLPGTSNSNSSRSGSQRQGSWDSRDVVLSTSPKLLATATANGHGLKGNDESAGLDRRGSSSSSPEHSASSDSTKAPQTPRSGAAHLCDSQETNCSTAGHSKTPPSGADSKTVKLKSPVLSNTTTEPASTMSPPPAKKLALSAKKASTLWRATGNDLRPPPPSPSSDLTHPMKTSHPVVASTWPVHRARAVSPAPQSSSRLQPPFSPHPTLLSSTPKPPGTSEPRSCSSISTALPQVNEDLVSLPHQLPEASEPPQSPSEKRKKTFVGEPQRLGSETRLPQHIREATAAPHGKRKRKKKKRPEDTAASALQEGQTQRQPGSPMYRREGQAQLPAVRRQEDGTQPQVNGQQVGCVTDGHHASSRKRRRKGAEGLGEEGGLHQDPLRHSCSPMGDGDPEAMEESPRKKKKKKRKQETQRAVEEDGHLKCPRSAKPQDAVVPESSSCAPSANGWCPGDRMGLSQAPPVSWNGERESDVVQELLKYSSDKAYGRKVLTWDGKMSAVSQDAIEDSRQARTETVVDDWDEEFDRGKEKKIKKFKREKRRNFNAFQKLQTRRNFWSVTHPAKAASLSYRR
In short: as §1

USP38 = molecular target: T2, USP38 (UniProt Q8NB14)
T2 sequence (whole entry): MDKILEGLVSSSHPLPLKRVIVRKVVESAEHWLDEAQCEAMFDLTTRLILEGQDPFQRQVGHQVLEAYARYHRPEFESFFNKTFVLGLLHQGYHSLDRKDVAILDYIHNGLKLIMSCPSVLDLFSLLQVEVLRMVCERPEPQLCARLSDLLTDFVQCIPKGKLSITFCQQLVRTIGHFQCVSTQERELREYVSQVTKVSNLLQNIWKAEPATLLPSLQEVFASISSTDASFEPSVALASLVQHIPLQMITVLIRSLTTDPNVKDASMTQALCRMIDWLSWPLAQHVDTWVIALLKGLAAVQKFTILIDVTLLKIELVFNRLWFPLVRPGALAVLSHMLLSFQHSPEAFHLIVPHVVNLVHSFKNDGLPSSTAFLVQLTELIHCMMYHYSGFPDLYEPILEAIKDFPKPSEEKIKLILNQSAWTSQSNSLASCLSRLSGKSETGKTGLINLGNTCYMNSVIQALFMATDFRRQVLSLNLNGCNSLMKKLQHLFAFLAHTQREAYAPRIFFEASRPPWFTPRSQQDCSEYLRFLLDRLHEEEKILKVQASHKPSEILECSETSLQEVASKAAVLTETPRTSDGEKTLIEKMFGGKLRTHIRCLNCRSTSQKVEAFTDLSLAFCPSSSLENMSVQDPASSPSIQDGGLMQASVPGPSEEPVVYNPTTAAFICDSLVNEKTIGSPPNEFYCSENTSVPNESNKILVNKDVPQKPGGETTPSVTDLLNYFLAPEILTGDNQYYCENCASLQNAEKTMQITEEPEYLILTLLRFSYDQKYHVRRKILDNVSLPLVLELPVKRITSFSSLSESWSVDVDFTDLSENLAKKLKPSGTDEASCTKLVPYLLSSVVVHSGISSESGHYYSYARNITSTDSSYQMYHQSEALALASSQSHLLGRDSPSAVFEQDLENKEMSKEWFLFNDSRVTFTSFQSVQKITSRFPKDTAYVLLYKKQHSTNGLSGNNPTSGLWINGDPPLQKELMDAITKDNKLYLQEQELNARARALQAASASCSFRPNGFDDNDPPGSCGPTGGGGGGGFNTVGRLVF
In short: as §1

USP39 = molecular target: T3, USP39 (UniProt Q53GS9)
T3 sequence (whole entry): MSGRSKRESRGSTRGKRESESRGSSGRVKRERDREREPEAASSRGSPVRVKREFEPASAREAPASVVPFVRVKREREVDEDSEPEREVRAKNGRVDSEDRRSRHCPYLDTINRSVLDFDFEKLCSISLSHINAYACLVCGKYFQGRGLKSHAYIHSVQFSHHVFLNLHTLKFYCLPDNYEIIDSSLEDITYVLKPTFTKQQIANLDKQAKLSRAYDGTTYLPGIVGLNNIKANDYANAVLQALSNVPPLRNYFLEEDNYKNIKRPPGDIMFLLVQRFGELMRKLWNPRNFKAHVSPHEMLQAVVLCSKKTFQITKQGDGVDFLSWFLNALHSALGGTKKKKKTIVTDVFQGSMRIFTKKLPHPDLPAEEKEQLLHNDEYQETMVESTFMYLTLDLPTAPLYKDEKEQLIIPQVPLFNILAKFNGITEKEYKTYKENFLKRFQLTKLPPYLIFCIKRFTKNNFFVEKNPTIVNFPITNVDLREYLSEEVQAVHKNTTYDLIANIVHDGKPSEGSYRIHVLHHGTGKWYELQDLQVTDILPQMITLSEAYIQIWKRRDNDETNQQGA
In short: as §1

USP4 = molecular target: T4, USP4 (UniProt Q13107)
T4 sequence (whole entry): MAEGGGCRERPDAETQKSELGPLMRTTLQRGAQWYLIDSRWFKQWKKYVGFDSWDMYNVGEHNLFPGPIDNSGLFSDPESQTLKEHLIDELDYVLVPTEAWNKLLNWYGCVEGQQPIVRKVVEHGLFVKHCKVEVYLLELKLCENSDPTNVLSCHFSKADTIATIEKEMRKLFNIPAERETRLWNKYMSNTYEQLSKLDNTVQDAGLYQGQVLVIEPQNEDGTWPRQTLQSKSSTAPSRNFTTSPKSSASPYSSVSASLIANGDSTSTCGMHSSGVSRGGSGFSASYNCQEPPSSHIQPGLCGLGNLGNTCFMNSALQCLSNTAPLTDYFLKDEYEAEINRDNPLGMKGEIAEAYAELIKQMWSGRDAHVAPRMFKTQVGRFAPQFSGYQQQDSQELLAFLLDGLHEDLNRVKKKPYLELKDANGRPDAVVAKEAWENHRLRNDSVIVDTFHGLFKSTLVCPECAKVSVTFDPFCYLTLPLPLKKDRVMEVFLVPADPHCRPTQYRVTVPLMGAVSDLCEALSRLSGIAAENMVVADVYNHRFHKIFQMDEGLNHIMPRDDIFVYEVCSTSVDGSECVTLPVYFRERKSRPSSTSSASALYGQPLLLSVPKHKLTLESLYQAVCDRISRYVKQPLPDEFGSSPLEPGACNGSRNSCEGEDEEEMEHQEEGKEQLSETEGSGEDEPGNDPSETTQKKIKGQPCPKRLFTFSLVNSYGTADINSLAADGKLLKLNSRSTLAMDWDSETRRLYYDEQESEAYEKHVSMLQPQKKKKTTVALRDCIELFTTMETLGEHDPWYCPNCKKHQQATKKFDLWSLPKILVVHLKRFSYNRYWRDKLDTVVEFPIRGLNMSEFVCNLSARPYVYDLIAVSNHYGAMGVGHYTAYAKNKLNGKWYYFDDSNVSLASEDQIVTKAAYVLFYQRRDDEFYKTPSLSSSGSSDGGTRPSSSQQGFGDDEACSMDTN
In short: as §1

Measured: log2 ratio of Biotin-Ahx-Ub-VS probe labelling

Cc1ncc2c(n1)CCN(C(=O)CCl)C2
inactive: USP34 -0.14 | USP36 -0.0392 | USP38 -0.067 | USP39 0.0209 | USP4 -0.35
